Pf Dd2 inh: qHTS Primary assay for Inhibitors of Plasmodium falciparum Dd2 growth in vitro; P. falciparum Dd2 growth, SYBR Green, 72 h; Potency, µM (highest dose often 28.9 µM), actives largely listed as inhibitors; hit rate 4.3% among 120,000; active means well fitted inhibition curve with a large enough effect; further: nearly all actives have a fitted effect of over 65% in size
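Readout: SYBR Green fluorescence, 485 nm excitation, 535 nm emission, after ~16 h lysis at 37C. Before that, Dd2-infected red cells (2.5% hematocrit) grew 72 h with compound, 29 uM top final concentration.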
A number is an active result; – = inactive; [ ] = another dose, or the depositor's remark. The sample as a whole holds a higher share of hits than the screen did.

SMILES	Pf Dd2 inh
CC(=O)N1CC2(CCN(Cc3ccccn3)CC2)Cc2ccccc21	–
COc1ccc(CN2CCC(N3CCCCCC3=O)CC2)cc1	–
COCCN1CCCC1c1nc(C2CN(C(=O)c3ncccc3C)C2)no1 (stereo not drawn)	–
CN1C(=O)CO[C@H](c2ccc(NC(=O)CCc3ccccc3)cc2)[C@H]1CO	–
CCOC(=O)c1cc(-c2ccc(C)cc2)n(CCC(=O)NCc2ccccc2)c1C	8.91µM
O=C(CCS(=O)(=O)c1cc(Br)cc2c1N(C(=O)C1CC1)CC2)Nc1ccc(F)cc1	4µM
FC(F)(F)c1cc(Nc2cnc3ccc(N4CCOCC4)nn23)ccc1Cl	–
Cc1cc(C(=O)N2C[C@@H](COCC3CC3)[C@H](c3ccncc3)C2)no1	–
COc1ccc(-c2ccnc(N[C@H]3CO[C@H]4[C@@H]3OC[C@@H]4NC(=O)CC3(CC(=O)O)CCCC3)n2)cc1	–
O=C1Nc2ccccc2CC12CCCN2CC1CC1 (stereo not drawn)	–
COC(=O)c1sc2c(c1C)c(=O)n(-c1ccccc1)c(=O)n2CC(=O)Nc1cccc(C)c1	11µM
O=C(CN1CCOC1=O)N1CCC(Cc2nncn2-c2ccccc2)CC1	–
Cn1nnnc1C1CCCN(C(=O)c2ccc3cc[nH]c3c2)C1 (stereo not drawn)	–
O=C(CSc1ccccn1)NCc1cccnc1N1CCOCC1	–
Cc1ccc(NC(=O)c2cc3c(-c4ccccc4)nn(-c4ccccc4)c3s2)cc1	2.82µM
CCNC(=O)[C@@H]1C[C@H](NC(=O)c2ccn(CC)n2)CN1C1CCOCC1	–
Cc1ccc(N2C[C@]34C=C[C@H](O3)C(C(=O)N(C)Cc3ccno3)C4C2=O)cc1C (stereo partly drawn)	–
Cc1cccc(C)c1NC(=O)Cn1cc(C(=O)c2ccco2)c2ccccc21	–
CC(=O)N1CCN(c2nc3c(s2)CC(C(=O)Nc2cccc(C(C)(C)C)c2)CC3)CC1 (stereo not drawn)	–
CC(C)c1ccc(C(=O)N[C@H](C2CCNCC2)C2CC(O)C2)c(=O)n1C (stereo partly drawn)	–
CC(C)(C)c1ccc(-c2cc(C[C@H]3CNCC[C@H]3CC(=O)N3CCC(Cc4ccccc4)CC3)no2)cc1	–
CCNC(=O)N1CCCC1c1noc(CCC(=O)NCC(C)C)n1 (stereo not drawn)	–
O=C(O)CCC(=O)N1Cc2ccccc2CC2(CCCN2Cc2cccnc2)C1 (stereo not drawn)	–
CCOC(=O)N1CCN(C(=O)c2ccc3c(c2)N(Cc2cccc(Cl)c2)C(=O)c2ccccc2S3=O)CC1 (stereo not drawn)	–
CC1(C)[C@H](Cc2cc(CCO)on2)C[C@@H]1NC1CCCCC1	–
SMILES	Pf Dd2 inh
O=C(NCc1nnc2cc(-c3nc(C4CC4)no3)ccn12)c1c(F)cccc1F	–
COC(=O)CN1C(=O)[C@@H]2C[C@@H](O)CN2C2(CN(Cc3ccc(OC)cc3)C2)C1=O	–
COc1ccc(C(CNC(=O)COc2cc(C)cc(C)c2)N2CCOCC2)cc1 (stereo not drawn)	–
NCCC(=O)N1CCCC(N2CCN(Cc3ccc4c(c3)OCO4)CC2)C1 (stereo not drawn)	–
Cc1nn2c(c1-c1ccccc1C(C)C)N(Cc1cccc(C(=O)O)c1)CCC2	4.5µM
COc1cc2cc(CN3CCC[C@@H]3CO)c(-c3cccc(Cl)c3)nc2cc1OC	13µM
O=C(O)c1ccccc1C(=O)N[C@H]1CO[C@H]2[C@@H]1OC[C@@H]2n1nnnc1Oc1ccc(-n2ccnc2)cc1	–
COc1ccc(CN2C(=O)COC[C@H]2C(=O)N2CCc3ccccc3C2)c(OC)c1	–
CCCCC(=O)N1c2ccccc2C(C)(c2ccccc2)CC1(C)C (stereo not drawn)	–
O=C(C1CCC1)N1CCC(C(=O)N2CC(Oc3ccccc3)C2)CC1	–
CN(CCNC(=O)c1cn2ccnc(-c3ccccc3)c2n1)C1CCCCC1	–
COc1ccc(N2C(=O)CCSC23C(=O)N(Cc2ccc(F)cc2)c2ccccc23)cc1 (stereo not drawn)	–
CC1(C)[C@H]2CC[C@@H](CNC(=O)c3cccc(Br)c3)[C@@H]1C2	11µM
Cc1ccc(OC2(C(=O)NCC3COc4ccccc4O3)CCNCC2)cc1 (stereo not drawn)	–
COCC(=O)N1CCC(O)(c2ccccc2)[C@H](N2CCCC2)C1 (stereo partly drawn)	–[5.79 µM]
COc1ccc(-c2cc3c(c(OC)c2)OCCNC3)nn1	–
CCCN(CCC)CCNC(=O)c1cc2c(-c3ccccc3F)nn(C)c2s1	3.98µM
CN1[C@H](CO)C[C@H](CNC(=O)c2cn(CCN)nn2)[C@@H]1c1ccccc1F	–
Cc1cc(OCCN(C)C)c(C)c2c1CC[C@@H]([C@H](C)C(=O)NCc1ccccc1)C2	–
CC(=O)N1CCc2c(sc3c2c(=O)n(-c2cccc(Cl)c2C)c(=O)n3Cc2ccccc2C)C1	8.91µM
COc1cc(OC)cc(C(=O)Nc2ccc3c(c2)n(C)c(=O)c(=O)n3C)c1	–
CCOC(=O)c1[nH]c(C)c(CCC(=O)N2CCN(c3cccc(OC)c3)CC2)c1C	4µM
CC(=O)NC1(C)CCN(Cc2cccc(-c3cccc4ncccc34)c2)C1 (stereo not drawn)	–
CCCNC(=O)N(C1CCOCC1)C1CCN(C(=O)Nc2c(F)cccc2F)CC1	–
O=C(O)C(Cc1ccco1)n1cc(-c2nccs2)nn1 (stereo not drawn)	–

Source: PubChem BioAssay (National Center for Advancing Translational Sciences (NCATS))
